# Results filed as inconclusive are left out. Where a call stands in place of a potency, no number is given. The source made the active and inactive calls. Calls follow the shape of the dose curve; as a rule, active = well fitted inhibition curve with a large enough effect; inconclusive = small, poorly fitted or top-dose-only effect; inactive = no such curve, though single readings can be large or run the other way. Where a SMILES comes first, the peptide text is derived from it. The star is where a group is joined. AFC = O=c1cc(C(F)(F)F)c2ccc(N*)cc2o1
# Experiment: P-glycoprotein substrates identified in KB-3-1 adenocarcinoma cell line, qHTS therapeutic library screen (AID 1346986); also: nearly all actives have a fitted effect of over 60% in size;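 also: potency is for cytotoxicity meaning loss of cell viability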
# Settings: KB-3-1 parental cells viability, CellTiter-Glo, 72 h; series mostly up to 44.5 µM
# Method: The ATP-binding cassette transporters P-glycoprotein (P-gp) is known to limit brain penetration of many chemotherapy drugs. […] We used the CellTiter-Glo viability assay to test library compounds against the parental KB-3-1 human cervical adenocarcinoma cell line and the colchicine-selected sub-line KB-8-5-11 that over-expresses P-gp. KB-8-5-11 cells were also tested in the presence of a P-gp inhibitor (tariquidar) to assess reversability of transporter-mediated resistance. Of the tested compounds, a total of 90 P-gp substrates were identified including 55 newly identified P-gp substrates. Substrates were confirmed using an orthogonal killing assay against HEK-293 cells transfected with P-gp. As exemplars, we confirmed that AT7159 (cyclin-dependent kinase inhibitor); AT9283, (Janus kinase 2/3 inhibitor); ispinesib (kinesin spindle protein inhibitor); gedatolisib (PKI-587, phosphoinositide 3-kinase/mammalian target of rampamycin inhibitor); GSK-690693 (AKT inhibitor); and KW-2478 (heat shock protein 90 inhibitor) were substrates , and direct ATPase stimulation was assessed. ABCG2 was also found to confer high levels of resistance to AT9283, GSK-690693 and gedatolisib, while ispinesib, AT7519 and KW-2478 were weaker substrates.
# The HeLa derivative cell line, KB-3-1, and its colchicine-selected, P-gp-overexpressing subline, KB-8-5-11 were maintained in DMEM with 10% FCS and Pen/Strep with glutamine at 37 degree C in 5% CO2. For KB-8-5-11 cells, colchicine was added to the medium at a concentration of 100 ng/mL. HEK-293 cells transfected with empty vector (pcDNA) or vector containing human ABCB1 (MDR-19) or ABCG2 (R-5) have been described previously (Robey, Lin, Qiu, Chan & Bates, 2011) and were maintained in EMEM supplemented with 10% FCS, Pen/Strep and glutamine with 2 mg/ml G418 to select for the expression of the transporter. Cultures were confirmed to be free of mycoplasma infection using the MycoAlert Mycoplasma Detection Kit (Lonza, Walkersville, MD). For the screen, assay medium was identical to culture medium except for KB-8-5-11 where colchicine was excluded from the medium.
# All cell lines were plated into 1536-well plates at 500 cells/well in 5 uL media. Compounds were then pinned in dose-response using a 1536-head pin tool (Kalypsis, San Diego, CA) and plates were incubated at 37 degree C in 5% CO2 for an additional 72 h. CellTiter-Glo reagent (Promega) was dispensed into the wells, incubated for 5 min and luminescence was read on a ViewLux instrument (Perkin-Elmer). Cytotoxic compounds were defined as those that yielded a curve class of -1.1, -1.2, -2.1, -2.2, -2.3, or -2.4, a maximum response of >50% and an AC50 of < 10 uM. Cherry-picked hits from screening analysis were tested with both the KB pair of cell lines, and the pcDNA (empty vector control) and MDR-19 (P-gp overexpressing) pair were tested, in the absence and presence of tariquidar.
# Potency is read from the fitted curve at half-maximal effect.
SMILES,Potency,outcome
Cc1ccc(C(=O)Nc2noc3ccccc23)cc1,inactive,–
CC(C)=CC/C=C(\C)[C@H]1CC[C@]2(C)[C@@H]1[C@H](O)C[C@@H]1[C@@]3(C)CC[C@H](O)C(C)(C)[C@@H]3[C@@H](O[C@@H]3O[C@H](CO)[C@@H](O)[C@H](O)[C@H]3O)C[C@]12C,inactive,–
CC(O)CO[C@@H]1O[C@H](CO)[C@@H](O)[C@H](O)[C@H]1O (stereo not given in full),inactive,–
CC(=O)c1c(O)cc(O[C@@H]2O[C@H](CO)[C@@H](O)[C@H](O)[C@H]2O)cc1O,inactive,–
CC(=O)N[C@@H](CCCCN)C(=O)N(C)[C@@H](CC(C)C)C(=O)N[C@H](C(=O)N(C)[C@@H](Cc1ccccc1)C(=O)N[C@H](Cc1ccccc1)C(N)=O)C(C)C,–,inactive [at 5.11 µM]
N#Cc1c(Oc2ccc(F)c(NC(=O)Cc3cccc(C(F)(F)F)c3)c2)ccc2nc(NC(=O)C3CC3)sc12,6.51 µM (active),–
CC(=O)N[C@@H](Cc1c[nH]c2ccccc12)C(=O)N[C@@H](CCC(=O)O)C(=O)N[C@@H](Cc1cnc[nH]1)C(=O)N[C@@H](CC(=O)O)C(=O)Nc1ccc2c(C(F)(F)F)cc(=O)oc2c1 (Ac-WEHD-{AFC}),inactive,–
OC[C@H]1O[C@@H](OCCc2ccccc2)[C@H](O[C@@H]2OC[C@](O)(CO)[C@H]2O)[C@@H](O)[C@@H]1O,inactive,–
COC(=O)CCSCc1ccc(-c2onc(C)c2NC(=O)OC(C)c2ccccc2Cl)cc1 (stereo not given),inactive,–
CCC(Nc1ncnc2nc[nH]c12)c1nc2cccc(F)c2c(=O)n1-c1ccccc1 (stereo not given),inactive,–
C=C1C(=O)OC2CC(C)=C(C(C)CCCO)C(O)C12 (stereo not given),inactive,–
C=C1CC2C(C)(CCC(=O)O)C(C(C)(C)O)CCC2(C)C2C(=O)OC(C)(C(=O)OC)C(=O)C12C (stereo not given),inactive,–
CC(C)=CCC/C(C)=C/CO[C@@H]1O[C@H](CO)[C@@H](O)[C@H](O)[C@H]1O,inactive,–
COC(C(=O)N1Cc2[nH]nc(NC(=O)c3ccc(N4CCN(C)CC4)cc3)c2C1)c1ccccc1 (stereo not given),0.517 µM (active),–
C[C@H](NC(c1cccc2[nH]c(=O)c(=O)[nH]c12)P(=O)(O)O)c1ccc(Br)cc1 (stereo not given in full),inactive,–
CC(=O)OC[C@H]1O[C@H](O[C@]2(CO)O[C@H](CO)[C@@H](OC(=O)/C=C/c3ccccc3)[C@@H]2O)[C@H](O)[C@@H](O)[C@@H]1O,inactive,–
C[C@H]1C(=O)N2c3ccccc3[C@@]3(O)C[C@@H]4C(=O)N[C@](C)(c5nc6ccccc6c(=O)n54)N1[C@@H]23,inactive,–
CCOC(=O)C(CCc1ccccc1)NC1CSC(c2cccs2)CN(CC(=O)O)C1=O (stereo not given),inactive,–
Cc1noc(=O)c2ccc(NC(=O)C(O)(CC(C)(C)c3cccc4c3OCC4)C(F)(F)F)cc12 (stereo not given),inactive,–
CC1(C)CC[C@]2(C(=O)O[C@@H]3O[C@H](CO)[C@@H](O)[C@H](O)[C@H]3O)CC[C@]3(C)C(=CCC4[C@@]5(C)C[C@@H](O)[C@H](O)C(C)(C)C5CC[C@]43C)C2[C@@H]1O (stereo not given in full),inactive,–

SMILES,Potency,outcome
CC1CCN(C(=O)CC#N)CC1N(C)c1ncnc2[nH]ccc12 (stereo not given),inactive,–
CC1OC(OC2C(C)OC(OC3C(OC(=O)C45CCC(C)(C)CC4C4=CCC6C7(C)CCC(OC8OC(C(=O)O)C(O)C(O)C8OC8OC(CO)C(O)C(OC9OC(C)C(O)C(O)C9O)C8O)C(C)(CO)C7CCC6(C)C4(C)CC5)OC(CO)C(O)C3O)C(O)C2O)C(O)C(O)C1O (stereo not given),–,inactive [at 9.29 µM]
COc1cc2occc2c(O[C@@H]2O[C@H](CO)[C@@H](O)[C@H](O)[C@H]2O)c1CCC(=O)O,inactive,–
C=C1C[C@]23C[C@H]1CC[C@H]2[C@@]1(C)CCC[C@@]2(C)C(=O)O[C@@H]([C@@H]3O)[C@@H]12,inactive,–
COc1cc2c(c(OC)c1CC=C(C)C)C[C@H](c1ccc(O)cc1O)CO2,inactive,–
CC[C@@H](O)C[C@@H]1C(C)=C[C@@H]2CCCC[C@@H]2[C@@]1(C)C(=O)O,inactive,–
OC1CCC(Nc2ncc3nc(Nc4c(F)cc(F)cc4F)n([C@H]4CCOC4)c3n2)CC1 (stereo not given in full),inactive,–
CCS(=O)(=O)N1CCN(c2ccc(Nc3ncc(C(N)=O)c(NC4CC4)n3)cc2)CC1,4.61 µM (active),–
COc1cc(N2CCOCC2)ccc1Nc1ncc(Cl)c(Nc2ccccc2NS(C)(=O)=O)n1,2.06 µM (active),–
COc1cc2c3c(cc4ccccc4c3c1O)NC2=O,inactive,–
C=CC(C)(C)C12C=C(OC)C(=O)N3C(C(C)C)C(=O)NC31N(OC)c1ccccc12 (stereo not given),inactive,–
O=C(OC1C=C(CO)C2C(OC3OC(CO)C(O)C(O)C3O)OC=CC12)c1ccc(O)cc1 (stereo not given),inactive,–
CC1(O)CCCC2(C)C1CCC13CC(CO)C(CCC12)C3 (stereo not given),inactive,–
CC1C(=O)OCC2=CCN3CCC(OC(=O)C(C)(O)C1(C)O)C23 (stereo not given),inactive,–
COc1cc([C@H]2c3cc(O)c(OC)cc3C[C@@H](CO[C@@H]3O[C@H](CO)[C@@H](O)[C@H](O)[C@H]3O)[C@@H]2CO)ccc1O,inactive,–
CC(=O)c1ccc2c(c1)C(O)C(C(C)(C)O)O2 (stereo not given),inactive,–
CC1(C)CC2C=C(C(=O)O)C3COC(=O)C(O)(CO)C23C1 (stereo not given),inactive,–
COC(=O)CCc1cc2ccoc2c(OC)c1O[C@@H]1O[C@H](CO)[C@@H](O)[C@H](O)[C@H]1O,inactive,–
N#C[C@@H]1CCCN1C(=O)CNC12CC3CC(CC(O)(C3)C1)C2,inactive,–
O=C1CCC(=O)N(O)CCCCCNC(=O)CCC(=O)N(O)CCOCCNC(=O)CCC(=O)N(O)CCCCCN1,inactive,–

# — PubChem BioAssay (NCATS)
